Experimental data: PubChem BioAssay
Calls of active or inactive are those of the source. Unless noted, no rule for the calls is given here.

Assays:
[1] = HepG2 liver cancer cell viability effects, profiling panel, resazurin fluorescence, 24 h, PK04 Diversity Set (AID 1172); conditions: higher = more signal
[2] = basal S. cerevisiae growth modulation, no modifier, primary screen, OD600, strain BY4716, 24 h, basal condition (AID 1173); conditions: OD600, 24 h, higher = more signal, called active from +8 up or from −8 down
[3] = MM1S myeloma cell viability, profiling panel, resazurin fluorescence, basal, 24 h, PK04 Diversity Set (AID 1174); conditions: higher = more signal, called active from +8 up or from −8 down;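 also: MM1S multiple myeloma cell line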
[4] = target: Dihydroorotate dehydrogenase (quinone), mitochondrial (Plasmodium falciparum (isolate 3D7)) (UniProt Q08210); assay: PfDHODH enzyme inhibitors, primary screen, biochemical, C-terminal His tag, absorbance 600 nm (AID 1175); conditions: DCIP absorbance 600 nm, higher = more signal, called active from +8 up or from −8 down;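 also: recombinant parasite enzyme with a five histidine tag at its C terminus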
[5] = P. aeruginosa biofilm formation inhibitors, primary screen, strain PAO1, LB-PBS medium, absorbance 600 nm (AID 1176); conditions: P. aeruginosa PAO1 growth/biofilm, A600, 12 h; higher = more signal
[6] = S. cerevisiae RM11-1a growth modifiers, primary screen, strain RM11-1a, OD600, basal, 24 h (AID 1177); conditions: OD600, 24 h, higher = more signal, called active from +8 up or from −8 down;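 also: cultures grown under basal conditions with no added stressor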
[7] = E. coli acrAB mutant growth effects, primary screen, E. coli filamentation inducers, strain DRC39, OD650, 24 h (AID 1178); conditions: higher = more signal, called active from +8 up or from −8 down;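 also: growth measured as culture turbidity by optical density at 650 nm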
[8] = E. coli acrAB mutant growth effects, primary screen, E. coli filamentation inducers, strain DRC39, OD650, 48 h (AID 1179);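 also: screen aims at cell division blockers that make cells filament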; conditions: E. coli DRC39 delta-acrAB growth, higher = more signal, called active from +8 up or from −8 down
[9] = RPMI8226 myeloma cell viability, profiling panel, resazurin fluorescence, basal, 24 h, PK04 Diversity Set (AID 1180); conditions: higher = more signal;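 also: RPMI8826 multiple myeloma cell line at 5000 cells per well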
[10] = target: E3 ubiquitin-protein ligase XIAP (Homo sapiens) (UniProt P98170); assay: XIAP binders, primary screen, biophysical, small-molecule microarray, fluorescence 635 nm (AID 1181); conditions: small-molecule microarray binding, higher = more signal;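 also: score merges 667 nm emission and signal to noise over triplicate slides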
[11] = system: XIP peptide (Xip251-270) binding; assay: small-molecule binders of XIP peptide, primary screen, biochemical, small-molecule microarray, fluorescence 635/667 nm, 0.1 µg/mL protein (AID 1182); conditions: fluorescent protein binding, 635 nm, higher = more signal, called active from +8 up or from −8 down
[12] = system: XIP peptide (Xip251-270); assay: small-molecule binders of XIP peptide, primary screen, biochemical, small-molecule microarray, fluorescence 635/667 nm, 0.5 µg/mL protein (AID 1183); conditions: small-molecule microarray binding, fluorescence 635 nm; higher = more signal
[13] = Plasmodium falciparum growth inhibition, primary screen, strain 3D7, DAPI fluorescence, 100 nL (AID 1184);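 also: parasites grown inside human red blood cells in medium with human serum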; conditions: P. falciparum 3D7 growth, 3 d, higher = more signal
[14] = target: Homeobox protein Hox-A13 (Mus musculus) (UniProt Q62424); assay: inhibitors of HoxA13-DNA binding, primary screen, biochemical, fluorescence polarization, labeled oligonucleotide (AID 1185); conditions: 15 min, higher = more signal, called active from +8 up or from −8 down
[15] = inhibitors of hydroxyurea-induced Chk1 phosphorylation, primary screen, imaging, HeLa, phospho-Chk1 antibody, percent positive cells (AID 1186); conditions: hydroxyurea-induced phospho-Chk1 immunofluorescence imaging, higher = more signal
[16] = inhibitors of hydroxyurea-induced Chk1 phosphorylation, primary screen, imaging, HeLa, phospho-Chk1 nuclear intensity (AID 1187); conditions: hydroxyurea-induced phospho-Chk1 immunofluorescence imaging, higher = more signal

Sequence of Homeobox protein Hox-A13 (Mus musculus) (Q62424 whole entry, looked up): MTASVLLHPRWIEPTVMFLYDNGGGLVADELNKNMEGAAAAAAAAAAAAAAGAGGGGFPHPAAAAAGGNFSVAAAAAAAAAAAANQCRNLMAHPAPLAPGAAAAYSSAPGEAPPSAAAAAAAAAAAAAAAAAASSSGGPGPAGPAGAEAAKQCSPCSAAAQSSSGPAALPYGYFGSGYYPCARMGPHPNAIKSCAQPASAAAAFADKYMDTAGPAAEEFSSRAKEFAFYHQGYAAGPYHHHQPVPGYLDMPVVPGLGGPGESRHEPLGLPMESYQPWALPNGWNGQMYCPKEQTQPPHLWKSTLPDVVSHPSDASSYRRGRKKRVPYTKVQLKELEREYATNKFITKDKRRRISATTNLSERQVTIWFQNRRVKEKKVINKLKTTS
Sequence of Dihydroorotate dehydrogenase (quinone), mitochondrial (Plasmodium falciparum (isolate 3D7)) (Q08210 whole entry, looked up): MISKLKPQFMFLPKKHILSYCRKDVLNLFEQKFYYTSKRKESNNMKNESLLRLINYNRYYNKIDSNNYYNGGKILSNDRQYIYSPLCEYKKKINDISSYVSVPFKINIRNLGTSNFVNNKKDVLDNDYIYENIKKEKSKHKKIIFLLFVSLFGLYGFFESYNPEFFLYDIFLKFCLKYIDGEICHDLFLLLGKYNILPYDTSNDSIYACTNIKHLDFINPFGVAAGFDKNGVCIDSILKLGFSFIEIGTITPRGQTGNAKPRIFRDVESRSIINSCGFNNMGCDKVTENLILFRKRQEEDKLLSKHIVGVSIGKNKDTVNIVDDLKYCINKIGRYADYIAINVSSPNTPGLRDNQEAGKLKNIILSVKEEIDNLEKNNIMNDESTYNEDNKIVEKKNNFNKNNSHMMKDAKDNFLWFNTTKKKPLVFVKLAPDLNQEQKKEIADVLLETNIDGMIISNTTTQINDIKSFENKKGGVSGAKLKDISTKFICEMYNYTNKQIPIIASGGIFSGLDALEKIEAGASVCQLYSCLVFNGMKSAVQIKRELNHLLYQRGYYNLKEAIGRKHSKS
Sequence of E3 ubiquitin-protein ligase XIAP (Homo sapiens) (P98170 whole entry, looked up): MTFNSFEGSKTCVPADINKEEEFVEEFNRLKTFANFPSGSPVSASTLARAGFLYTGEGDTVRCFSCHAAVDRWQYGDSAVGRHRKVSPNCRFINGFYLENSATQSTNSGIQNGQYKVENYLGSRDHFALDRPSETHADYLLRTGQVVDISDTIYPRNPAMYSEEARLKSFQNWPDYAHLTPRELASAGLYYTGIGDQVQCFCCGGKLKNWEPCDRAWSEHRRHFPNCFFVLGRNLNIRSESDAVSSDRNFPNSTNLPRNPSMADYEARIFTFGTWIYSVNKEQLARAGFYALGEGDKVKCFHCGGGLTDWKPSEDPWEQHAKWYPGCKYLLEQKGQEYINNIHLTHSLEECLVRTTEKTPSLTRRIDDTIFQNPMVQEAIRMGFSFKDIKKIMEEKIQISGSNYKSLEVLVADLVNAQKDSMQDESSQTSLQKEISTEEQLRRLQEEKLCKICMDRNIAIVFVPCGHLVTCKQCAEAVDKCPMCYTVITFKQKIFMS

| Compound | z-score [1] | z-score [2] | z-score [3] | composite z-score [4] | z-score [5] | z-score [6] | z-score [7] | z-score [8] | z-score [9] | composite z-score [10] | composite z-score [11] | composite z-score [12] | z-score [13] | z-score [14] | z-score [15] | z-score [16] |
| --- | --- | --- | --- | --- | --- | --- | --- | --- | --- | --- | --- | --- | --- | --- | --- | --- |
| CN1C(=O)C2C=CC(C(O)C#Cc3ccccc3)N(N3CCCCC3)C2C1=O (stereo not given) | -0.279 | -0.375 (inactive) | -0.347 (inactive) | -1.07 (inactive) | 0.614 (inactive) | -0.0362 (inactive) | -0.276 (inactive) | -0.884 (inactive) | -0.0142 | -0.0474 | 1.34 (inactive) | 0.84 | -0.254 | -4.72 (inactive) | -0.699 (inactive) | -0.674 (inactive) |
| COc1cc2c(cc1OC)CN(C(=O)[C@@H]1[C@H]3C(=O)O[C@H](c4ccccc4)[C@H](c4ccccc4)N3[C@H](c3ccc(O)cc3)[C@@]13C(=O)Nc1ccccc13)CC2 | -0.313 | -0.128 (inactive) | 0.118 (inactive) | -0.228 (inactive) | 0.614 (inactive) | 0.028 (inactive) | 1.07 (inactive) | -0.4 (inactive) | 0.109 | -0.201 | 0.0997 (inactive) | 0.686 | -1.42 | -2.32 (inactive) | -0.478 (inactive) | -0.728 (inactive) |
| C=CCOC(=O)[C@H]1[C@@H]2C(=O)O[C@@H](c3ccccc3)[C@@H](c3ccccc3)N2[C@@H](c2ccc(OCCOC(=O)[C@@H]3C[C@@H]4C(=O)N[C@@H](CCCCNC(C)=O)C(=O)N4[C@@H]3c3ccc(O)cc3)cc2)[C@]12C(=O)Nc1ccccc12 | -0.707 | 0.857 (inactive) | -0.0524 (inactive) | 0.0572 (inactive) | 1.83 (inactive) | 1.74 (inactive) | -0.605 (inactive) | -1.35 (inactive) | -0.407 | -0.0018 | 2.75 (inactive) | 0.818 | -1.8 | -1.89 (inactive) | -0.731 (inactive) | 0.21 (inactive) |
| COCCOC(=O)N1C(=O)[C@@]2(c3cc(C#CCNC(N)=O)ccc31)[C@H](C(=O)Nc1nc3ccccc3s1)[C@H]1C(=O)O[C@H](c3ccccc3)[C@H](c3ccccc3)N1[C@@H]2c1ccc(OCCO)cc1 | 0.382 | 1.83 (inactive) | 0.114 (inactive) | -0.716 (inactive) | 2.41 (inactive) | 1.41 (inactive) | -0.27 (inactive) | -0.463 (inactive) | -0.397 | 0.0402 | 0.113 (inactive) | -0.221 | 0.764 | 0.886 (inactive) | -0.0719 (inactive) | -0.0419 (inactive) |
| O=C(NCCN1CCOCC1)C1N=C(c2ccc(OCCCO)cc2)N(c2ccccc2)O1 (stereo not given) | -0.154 | 0.554 (inactive) | 0.602 (inactive) | 0.301 (inactive) | -0.978 (inactive) | -0.377 (inactive) | 0.149 (inactive) | 0.116 (inactive) | 0.385 | 0.172 | 2.46 (inactive) | 0.738 | -0.122 | -1.6 (inactive) | -0.227 (inactive) | -0.0873 (inactive) |
